The panel holds about 79,000 compounds, 15% with a hit somewhere; the sample as a whole holds those more often. Rule as the data show it: active = growth inhibition above about 70%; inactive = the rest.
Legend:
[1] = NCI Yeast Anticancer Drug Screen. Data for the rad50 strain (AID 155);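 also: 0% = growth of vehicle-only cultures of the same strain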; details: S. cerevisiae rad50 strain growth inhibition; at 50.0 µM; active compounds read high
In short: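 Genetically altered yeast (DNA repair pathway); compound treatment; growth inhibition vs vehicle ctrl.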

[2] = NCI Yeast Anticancer Drug Screen. Data for the mec2-1 strain (AID 157); details: S. cerevisiae mec2-1 strain, at 50.0 µM, active compounds read high
In short: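 Vehicle-treated cultures served as reference for growth inhibition of compound-exposed mec2-1 yeast.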

[3] = NCI Yeast Anticancer Drug Screen. Data for the sgs1 mgt1 strain (AID 161);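 also: 0% = growth of cultures given vehicle only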; details: S. cerevisiae sgs1 mgt1 strain, at 50.0 µM, active compounds read high
In short: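 Mutant yeast exposed to compound; growth scored against vehicle-only wells.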

[4] = NCI Yeast Anticancer Drug Screen. Data for the cln2 rad14 strain (AID 165);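 also: 0% = growth equal to vehicle treated cultures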; details: S. cerevisiae cln2 rad14 strain, at 50.0 µM, active compounds read high
In short: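 Each compound was tested on cln2 rad14 yeast. Inhibition of growth was calculated against vehicle-exposed controls.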

[5] = NCI Yeast Anticancer Drug Screen. Data for the bub3 strain (AID 167); details: S. cerevisiae bub3 mutant strain, at 50.0 µM, active compounds read high
In short: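 Yeast carrying a defined mutation is treated with each compound, and growth is compared with that of vehicle-exposed cells to give inhibition.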

[6] = NCI Yeast Anticancer Drug Screen. Data for the mlh1 rad18 strain (AID 175); details: S. cerevisiae mlh1 rad18 strain growth inhibition; at 50.0 µM; active compounds read high
In short: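 Vehicle-treated cultures served as the reference for growth inhibition in a yeast strain carrying DNA damage repair alterations exposed to each compound.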

Measured: growth inhibition

C=C(C)C(=O)O[C@H]1CC2=C[C@@H](C[C@@]3(C)O[C@@H]3[C@H]3OC(=O)C(=C)[C@@H]31)OC2=O
inactive: [1] -8.35% | [2] 10.1% | [3] 22.2% | [4] 6.4% | [5] -10% | [6] -5.15%

OC1CC2CCCCC2CC1c1ccccc1 (centres undefined)
inactive: [1] 14.1% | [2] 3.1% | [3] -15.3% | [4] -0.05% | [5] 27.4% | [6] 33.5%

CN(C)C=NCc1ccc2c(c1)OCO2
inactive: [1] 2.05% | [2] -24% | [3] -13.2% | [4] 2.7% | [5] 1.5% | [6] -17%

CON(C)c1nc2ccccc2o1
inactive: [1] -22.1% | [2] -8.45% | [3] -9% | [4] -16.8% | [5] -2.3% | [6] -17.6%

COC(=O)C(CCc1ccccc1[N+](=O)[O-])C(=O)OC
inactive: [1] 38.6% | [2] 10.8% | [3] 11.7% | [4] -4.45% | [5] 43% | [6] 34.1%

O=c1[nH]c2ccccc2nc1/C=C/n1c(=S)[nH]c2ccccc21
inactive: [1] -31.4% | [2] -28.2% | [3] -46.4% | [4] -16.6% | [5] -33.5% | [6] -20.7%

CC(=O)NC(C(=O)O)C(C)(C)S (centres undefined)
inactive: [1] -1.85% | [2] -48.9% | [3] -4.7% | [4] 26.8% | [5] -33.2% | [6] 8.95%

CCOc1ccc(N=C=S)cc1
inactive: [1] 29.9% | [2] -3.05% | [3] 18% | [4] 22.3% | [5] 18.9% | [6] 49%

CC/C(C)=N\NC(=O)CC(=O)N/N=C(/C)CC
inactive: [1] -8.35% | [2] 1.45% | [3] -7% | [4] -61.6% | [5] -4% | [6] -17.1%

O=c1c(O)c(-c2cc(O)c(O)c(O)c2)oc2cc(O)ccc12
inactive: [1] -35.5% | [2] -36.8% | [3] -24.3% | [4] -8.8% | [5] -32.8% | [6] -29.8%

CCOC(=O)c1c(NC2=NCCC2)n[nH]c1N
inactive: [1] 7.05% | [2] 14.8% | [3] 15% | [4] 14.7% | [5] -18.6% | [6] 5.9%

CC12CCC(=O)C=C1CCC1C2C(O)CC2(C)C1CCC2(O)C(=O)COC(=O)C1C2C=CC(C2)C1C(=O)O (centres undefined)
inactive: [1] 24.1% | [2] 9.45% | [3] 25% | [4] 12.1% | [5] -6.85% | [6] 25.1%

Cc1cc(=O)[nH]c2c1CCCC2
inactive: [1] -13.7% | [2] 10.8% | [3] 10% | [4] -38.4% | [5] -26.6% | [6] 8.25%

CCN(CC)C(=O)c1ccc(C(C)C)cc1
inactive: [1] 20.4% | [2] 14.8% | [3] 27.9% | [4] 6.6% | [5] 18.3% | [6] 25.8%

Cc1nc(N)[nH]c(=O)c1CCO
inactive: [1] -1.3% | [2] -23% | [3] -36.6% | [4] 3.3% | [5] -15.1% | [6] -3.8%

Cc1nn(C(N)=S)c(C)c1N=Nc1ccc(Cl)cc1
inactive: [1] 9.6% | [2] -0.25% | [3] 10.8% | [4] -62.8% | [5] -8.35% | [6] 19.9%

COc1cc2oc(=O)ccc2cc1[C@@H]1OC(=O)[C@@]2(C)O[C@@H]12
inactive: [1] -0.75% | [2] -6.3% | [3] -1.35% | [4] -35.7% | [5] 3.35% | [6] -2.85%

COc1c(O)c2ccccc2c2cc(O)ccc12
inactive: [1] 6.8% | [2] 25.1% | [3] 23.6% | [4] -14.2% | [5] 56.4% | [6] 10.2%

Cc1ccc(Cc2ccc(CCc3ccc(Cc4ccc(C)cc4)cc3)cc2)cc1
inactive: [1] 10.2% | [2] 7.15% | [3] 18.6% | [4] 32.4% | [5] 12.2% | [6] 11.5%
